# According to the supplement of paper PMC10933113:
# Counter-ions that a name gives are not always drawn. ± gives the uncertainty stated by the source.
# Tested on: KeratinoSens (HaCaT ARE-luciferase) cells
# Assay: Nrf2/ARE luciferase activation call in qHTS KeratinoSens assay (1 = active, 0 = inactive)
# Settings: not given;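 active = curve rank above 3; inactive = curve rank 0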
row,SMILES,Nrf2/ARE luciferase activation call
1,CNC[C@H](O)c1ccc(O)c(O)c1.O=C(O)[C@H](O)[C@@H](O)C(=O)O,not active ARE inducer (skin sensitizer alert) (inactive)
2,CCCC[n+]1ccccc1C.O=S(=O)([O-])C(F)(F)F,not active ARE inducer (skin sensitizer alert) (inactive)
3,C[NH+](C)CCC(c1ccccc1)c1cccc[nH+]1.O=C([O-])/C=C\C(=O)[O-] (centres undefined),not active ARE inducer (skin sensitizer alert) (inactive)
4,Cc1ccc(S(=O)(=O)O)cc1.NC1CCN(c2nc3c(cc2F)c(=O)c(C(=O)O)cn3-c2ccc(F)cc2F)C1 (centres undefined),not active ARE inducer (skin sensitizer alert) (inactive)
5,Cn1c(=O)c2c(ncn2C)n(C)c1=O.O=C(O)CC(O)(CC(=O)O)C(=O)O,not active ARE inducer (skin sensitizer alert) (inactive)
6,CC[n+]1ccccc1.O=S(=O)([O-])C(F)(F)F,not active ARE inducer (skin sensitizer alert) (inactive)
7,CN(C)CCOC(C)(c1ccccc1)c1ccccn1.O=C(O)CCC(=O)O (centres undefined),not active ARE inducer (skin sensitizer alert) (inactive)

# Tested on: THP-1
# Assay: CD86 surface expression induction over DMSO control (% over DMSO); higher = stronger dendritic cell activation
# Settings: exposure time: 24 h
# Method: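 hCLAT-like CD54 and CD86 surface expression on THP1 cells after 24 h exposure at a single concentration (highest non-cytotoxic concentration, or 100-200 µM if not cytotoxic). Flow cytometry (iQue) was run on 5,000 live cells.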
row,SMILES,CD86 surface expression induction
1,"COc1cc(C(C)(C)C)c(O)c(C(C)(C)C)c1 [2,6-Di-tert-butyl-4-methoxyphenol] (200 µM)",18.9 ± 43
2,CCCCCCCCCCCC(=O)NCCCN(C)C [N-[3-(Dimethylamino)propyl]dodecanamide] (200 µM),43.4 ± 63
3,O=C(Nc1ncc([N+](=O)[O-])s1)c1cccs1 [Tenonitrozole] (10 µM),-9.19 ± 11
4,CNc1ccc(O)cc1 [4-(Methylamino)phenol Sulfate] (10 µM),37.1 ± 4.6
5,COc1cc(C(C)C)c2c(c1)S(=O)(=O)N(COc1cc(=O)n3cccc(OCCN4CCCCC4)c3n1)C2=O (100 µM),117 ± 98
6,CCCCCCCC(=O)Oc1c(Br)cc(C#N)cc1Br [Bromoxynil octanoate] (100 µM),-3.51 ± 5
7,CCOC(=O)CCC(=O)OCC [Diethyl butanedioate] (200 µM),-4.2 ± 3.3
8,"O=[N+]([O-])c1cc(Cl)c(Cl)c(Cl)c1Cl [2,3,4,5-Tetrachloronitrobenzene] (10 µM)",-3.95 ± 2.5
9,Clc1ccc2c(c1)Nc1ccccc1S2 [2-Chlorophenothiazine] (100 µM),-11 ± 14
10,CC(C)(C)OC(=O)c1ccc(O)cc1 [tert-Butyl 4-hydroxybenzoate] (100 µM),-2.42 ± 14
11,c1ccc2cc3c(ccc4ccccc43)cc2c1 [Benz(a)anthracene] (200 µM),-20.1 ± 26
12,"c1ccc(SCCSc2ccccc2)cc1 [1,2-Bis(phenylthio)ethane] (100 µM)",-2.45 ± 2.3
13,CCCCCCC(C)O (centres undefined) [2-Octanol] (200 µM),0.56 ± 6.7
14,CC1COc2ccccc2N1C(=O)C(Cl)Cl (centres undefined) [Benoxacor] (10 µM),17.1 ± 5.4
15,O=CC(=O)c1ccccc1 [Phenyl glyoxal] (100 µM),4.41 ± 2
16,O=C(O)Cc1cc(I)c(Oc2cc(I)c(O)c(I)c2)c(I)c1 [Tetrac] (100 µM),12.3 ± 2
17,CCN(CC)CCSC(=O)C(c1ccccc1)c1ccccc1 [Thiphenamil] (200 µM),107 ± 65
18,CCC(=O)C=Cc1ccc(OC)cc1 [1-(4-Methoxyphenyl)-1-pentene-3-one] (200 µM),6.83 ± 10
19,COc1cc(Nc2c(C#N)cnc3cc(OCCCN4CCN(C)CC4)c(OC)cc23)c(Cl)cc1Cl [Bosutinib] (100 µM),5.12 ± 41
20,CC/C=C\C/C=C\C/C=C\CCCCCCCC(=O)OCC [Ethyl linolenate] (10 µM),-8.18 ± 6.8
21,CCCCCCCCCCCCOCCO [2-(Dodecyloxy)ethanol] (200 µM),57 ± 59
22,Cc1ccc(O)c(-n2nc3ccccc3n2)c1 [2-(2H-Benzotriazol-2-yl)-4-methylphenol] (100 µM),-18.9 ± 28
23,CCOc1ccc2nc3cc(N)ccc3c(N)c2c1 [Ethacridine lactate monohydrate] (200 µM),42.2 ± 53
24,O=C1c2ccccc2C(=O)C1c1ccc2ccccc2n1 [D & C Yellow II] (10 µM),-14.2 ± 7.4
25,O=C1c2cccc(O)c2C(=O)c2c(O)cc(CO)cc21 [Aloe-emodin] (100 µM),4.61 ± 9.4
26,Cc1cc(C2(c3cc(C)c(O)cc3C)OS(=O)(=O)c3ccccc32)c(C)cc1O [p-Xylenol blue] (200 µM),2.3 ± 1.9
27,CCN(CC)c1ccc(C(=O)c2ccccc2C(=O)O)c(O)c1 [2-[4-(Diethylamino)-2-hydroxybenzoyl]benzoic acid] (10 µM),-12.1 ± 11
